Legend:
Assay in all cases: PBM binding z-score (relative to random genomic background probes); higher = stronger binding; sequences stand for … in GC…GCGATTGACAGCGTAGAATGAAGG
[1] = system: FXR:RXRa (NR concentration 270 nM, RXRa partner concentration 90 nM)
In short: (§1)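 Custom Agilent 4×180K protein-binding microarrays carried double-stranded probes, each with a 34-nt variable region. These regions held direct-repeat seeds, single-nucleotide variants, half-site ablations and random human genomic background sequences. Ligand-free nuclear receptor dimers were incubated on the arrays for 1 h, antibodies against each partner (one per run) detected binding, and scanned fluorescence was regression-normalized. Binding z-scores take the random background probes as reference.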

[2] = system: LXRa:RXRa (NR concentration 270 nM, RXRa partner concentration 90 nM)
In short: as §1

[3] = system: LXRa homodimer (NR concentration 270 nM)
In short: as §1

[4] = system: LXRb:RXRa (NR concentration 270 nM, RXRa partner concentration 90 nM)
In short: as §1

[5] = system: LXRb homodimer (NR concentration 270 nM)
In short: as §1

[6] = system: PPARa:RXRa (NR concentration 270 nM, RXRa partner concentration 90 nM)
In short: as §1

[7] = system: PPARg:RXRa (NR concentration 180 nM, RXRa partner concentration 90 nM)
In short: as §1

[8] = system: PPARg:RXRa 270nM:90nM, anti-RXR (NR concentration 270 nM, RXRa partner concentration 90 nM)
In short: as §1

[9] = system: PPARg:RXRa 30nM:10nM, anti-RXR (NR concentration 30 nM, RXRa partner concentration 10 nM)
In short: as §1

[10] = system: PPARg:RXRa 90nM:30nM, anti-RXR (NR concentration 90 nM, RXRa partner concentration 30 nM)
In short: as §1

[11] = system: PPARg:RXRa DBDmut IVT, anti-RXR (DBD mutation: RXRa K156A/R161A, NR concentration 270 nM, RXRa partner concentration 90 nM)
In short: as §1

[12] = system: PPARg:RXRa IVT, anti-PPARg (NR concentration 270 nM, RXRa partner concentration 90 nM)
In short: as §1

[13] = system: PPARg DBDmut:RXRa IVT, anti-PPARg (DBD mutation: PPARg1 K132A/R137A, NR concentration 270 nM, RXRa partner concentration 90 nM)
In short: as §1

[14] = system: PPARg DBDmut IVT, anti-PPARg (DBD mutation: PPARg1 K132A/R137A, NR concentration 270 nM)
In short: as §1

[15] = system: PPARg homodimer (NR concentration 180 nM)
In short: as §1

[16] = system: PXR:RXRa (NR concentration 270 nM, RXRa partner concentration 90 nM)
In short: as §1

[17] = system: PXR homodimer (NR concentration 270 nM)
In short: as §1

[18] = system: RARa:RXR (NR concentration 270 nM, RXRa partner concentration 90 nM)
In short: as §1

[19] = system: RARa homodimer (NR concentration 270 nM)
In short: as §1

[20] = system: RARb:RXRa (NR concentration 270 nM, RXRa partner concentration 90 nM)
In short: as §1

Sequence	PBM binding z-score [1]	PBM binding z-score [2]	PBM binding z-score [3]	PBM binding z-score [4]	PBM binding z-score [5]	PBM binding z-score [6]	PBM binding z-score [7]	PBM binding z-score [8]	PBM binding z-score [9]	PBM binding z-score [10]	PBM binding z-score [11]	PBM binding z-score [12]	PBM binding z-score [13]	PBM binding z-score [14]	PBM binding z-score [15]	PBM binding z-score [16]	PBM binding z-score [17]	PBM binding z-score [18]	PBM binding z-score [19]	PBM binding z-score [20]
CCTACTGGGCCACGAAAGGTCAGTGATTCAGTGA	1.7	3.12	1.41	2.24	-0.661	3.53	3.77	3.87	1.03	2.79	4.86	5.84	1.69	0.78	3.12	3.42	0.0598	3.82	1.31	3.81
CGTCCAAGGTAAAAGGTCAGTGAAGAGATGACGG	3.59	3.34	0.701	3.27	-0.538	5.23	6.53	6.49	4.59	6.15	0.99	3.62	-0.145	0.215	2.6	3.83	0.564	5.16	1.15	4.44
ATATGTAGGTTACATCCTGGTCATTCAGGCTATG	0.666	2.03	0.602	1.28	0.798	3.16	5.21	4.44	2	3.57	7.08	7.21	2.2	2.23	0.657	0.747	0.205	1.05	0.992	1.11
CATACAGGGTCAGCTAGGCCGGAGTAGGGACGGC	4.6	2.61	-0.304	1.86	0.54	3.9	2.9	2.96	0.304	1.69	0.767	2.06	0.399	0.204	1.63	1.76	-0.278	2.9	0.038	3.87
TCGAGTAGGTTAGTCGGGGAATTCAGCCAACATA	-0.0396	-0.257	-0.394	-0.065	-0.946	0.287	-0.188	0.615	0.883	0.675	2.15	1.62	-0.453	-0.828	-0.2	-0.311	-0.47	-0.102	-0.0152	-0.105
TCGAGTAGGTTACCAATGGCGCATTCAGCTTTCT	0.273	0.571	-0.489	0.382	-0.736	0.977	0.185	1.23	1.11	1.17	3.69	2.51	0.479	-0.462	-0.236	0.00763	-0.811	0.064	-0.676	0.628
AGTCAAAGTTCAGGACGAGGTGACGTAAAGCACG	4.38	3.95	1.24	1.82	0.0614	3.67	4.83	5.11	2.14	4.25	-0.365	2.55	-0.0177	-0.0513	2.73	3.51	1.23	3.58	0.938	4.46
